Source: PubChem BioAssay (NCI)
This is part of a sample that, as a whole, favours compounds with a hit. Of some 79,000 tested, about 15% had one in any assay. The source made the active and inactive calls. Rule as the data show it: active = growth inhibition above about 70%; inactive = the rest.

Experiments:
[1] = NCI Yeast Anticancer Drug Screen. Data for the rad52 strain (AID 147);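 also: 0% = growth of vehicle-treated control cultures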; details: S. cerevisiae rad52 mutant growth inhibition, stronger effect = higher value
Summary of the method: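 Here a repair-compromised yeast strain receives each compound; its growth is then quantified and normalised to vehicle-only controls.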

[2] = NCI Yeast Anticancer Drug Screen. Data for the wt1 strain (AID 149);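 also: 0% = growth of vehicle-treated wt1 cultures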; details: S. cerevisiae wt1 strain (SPY 50644) growth inhibition, stronger effect = higher value
Summary of the method: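 Readout: yeast growth inhibition, normalised to vehicle controls, in the wt1 strain exposed to test compounds.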

[3] = NCI Yeast Anticancer Drug Screen. Data for the rad50EPP+ strain (AID 151);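 also: 0% = growth of vehicle-treated control cultures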; details: S. cerevisiae rad50 mutant strain, stronger effect = higher value
Summary of the method: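 Read-out is yeast growth inhibition relative to vehicle; cells used were the rad50EPP+ strain.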

[4] = NCI Yeast Anticancer Drug Screen. Data for the mgt1 strain (AID 153); details: S. cerevisiae mgt1 mutant growth inhibition, stronger effect = higher value
Summary of the method: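 Measured: inhibition of mgt1 yeast growth by compound, normalized to vehicle-treated cultures.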

[5] = NCI Yeast Anticancer Drug Screen. Data for the rad50 strain (AID 155);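 also: 0% = growth of vehicle-only cultures of the same strain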; details: S. cerevisiae rad50 strain growth inhibition, stronger effect = higher value
Summary of the method: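 Compounds were tested on a yeast strain with an engineered DNA damage repair alteration; the reported value is growth inhibition normalised to vehicle treatment.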

[6] = NCI Yeast Anticancer Drug Screen. Data for the mec2-1 strain (AID 157); details: S. cerevisiae mec2-1 strain, stronger effect = higher value
Summary of the method: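 Using mec2-1 yeast: add compound, measure growth, express inhibition versus vehicle-treated cultures.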

[7] = NCI Yeast Anticancer Drug Screen. Data for the rad14 strain (AID 159);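 also: 0% = growth of vehicle-treated control cultures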; details: S. cerevisiae rad14 strain growth inhibition, stronger effect = higher value
Summary of the method: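 Compound-treated yeast with a defined DNA-repair lesion; growth inhibition normalised to vehicle-treated cultures.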

[8] = at 5.0 µM (retest, dose inferred, filed as 0.5)
[9] = at 50.0 µM (retest, dose inferred, filed as 5.0)

Measured: growth inhibition

c1ccc([P+](CCN2Cc3ccccc3C2)(c2ccccc2)c2ccccc2)cc1
active: [1]; at 100.0 µM 95% | [2]; at 100.0 µM 95% | [4]; at 100.0 µM 95% | [5]; at 50.0 µM 72.1% | [5]; at 100.0 µM 95% | [6]; [9] 81% | [6]; at 50.0 µM 78.9% | [6]; at 100.0 µM 95%
inactive: [1]; at 1.2 µM 29% | [1]; at 3.7 µM 54% | [1]; at 11.0 µM 39% | [1]; at 33.0 µM 64% | [2]; at 1.2 µM -7% | [2]; at 3.7 µM 31% | [2]; at 11.0 µM 26% | [2]; at 33.0 µM 38% | [3]; at 1.2 µM -21% | [3]; at 3.7 µM -15% | [3]; at 11.0 µM -10% | [3]; at 33.0 µM -8% | [3]; at 100.0 µM 6% | [4]; at 1.2 µM -19% | [4]; at 3.7 µM 2% | [4]; at 11.0 µM 28% | [4]; at 33.0 µM 48% | [5]; at 1.2 µM 30% | [5]; at 3.7 µM 64% | [5]; [8] 64% | [5]; at 11.0 µM 61% | [5]; at 33.0 µM 61% | [5]; [9] 69% | [6]; at 1.2 µM -15% | [6]; at 3.7 µM 39% | [6]; [8] 49% | [6]; at 11.0 µM 36% | [6]; at 33.0 µM 67% | [7]; at 1.2 µM -22% | [7]; at 3.7 µM 13% | [7]; at 11.0 µM 21% | [7]; at 33.0 µM 53%
